27 molecules from PubChem BioAssay (EPA / NIEHS) can be followed below.

Active and inactive are the calls of the source. The calls were made as follows: active = hit-call score of the fitted dose curve at least 0.9, where 1 is the maximum; inactive = score below 0.9.

A short description of experiment [1]: ATG_GLI_CIS: Attagene CIS-FACTORIAL HepG2 Assay for human Zinc Finger Protein GLI1 (AID 2282945). The note with it: HepG2, Attagene cis-factorial reporter mRNA, GLI element; actives raise or lower the signal. Summed up:
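HepG2 cells transiently transfected with cis-promoter multiplexed reporter units report endogenous transcription factor activity. After 24 h chemical exposure, reporter mRNA was quantified by RT-PCR, 6-FAM labelling, HpaI digestion and capillary electrophoresis, with bidirectional fitting against DMSO.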

Experiment [2] in a line: ATG_GRE_CIS: Attagene CIS-FACTORIAL HepG2 Assay for human Glucocorticoid Response Elements (GRE) (AID 2282947). The note with it: HepG2 GRE cis-reporter, Attagene multiplex mRNA; actives raise or lower the signal. Summed up:
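Cells (HepG2) bearing transfected cis-promoter reporter transcription units were treated with chemical for 24 hours. Reporter mRNA was measured via RT-PCR with capillary electrophoresis, and activity was fitted in both directions relative to DMSO.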

Experiment [3] can be described thus: ATG_ISRE_CIS: Attagene CIS-FACTORIAL HepG2 Assay for human Interferon Regulatory Factor 1 (IRF1) binding to an Interferon-Stimulated Response Element (ISRE) (AID 2282948). The note with it: HepG2 ISRE cis-reporter (Attagene), mRNA transcription readout; actives raise or lower the signal. Summed up:
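Signal reflects induction or loss of ISRE-linked reporter mRNA in transiently transfected HepG2 cells after a 24 h treatment, detected by fluorescent RT-PCR fragments on capillary electrophoresis and normalised to DMSO.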

The nature of experiment [4]: ATG_M_32_CIS: Attagene CIS-FACTORIAL HepG2 Assay for M32 Transcription Factor (Internal Marker) (AID 2282949).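 Also: background control marker of the multiplexed CIS panel rather than a real target.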 The note with it: HepG2 Attagene cis-factorial M32 reporter, mRNA; actives raise or lower the signal. Summed up:
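HepG2 human liver cells transiently transfected with cis-promoter-driven multiple reporter transcription units, dosed 24 h. Reporter mRNA quantified by RT-PCR, FAM-labelled primer extension, HpaI digest and capillary electrophoresis; bidirectional fit versus DMSO baseline.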

Experiment [5] can be described thus: ATG_M_06_CIS: Attagene CIS-FACTORIAL HepG2 Assay for M06 Transcription Factor (Internal Marker) (AID 2282950). Conditions: HepG2 Attagene CIS-FACTORIAL M06 internal marker reporter; actives raise or lower the signal. Summed up:
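HepG2 liver cells, 24 h exposure. Reporter transcripts from transfected cis-element constructs quantified by RT-PCR/capillary electrophoresis fluorescence. Bidirectional curve fit against DMSO.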

The target in experiment [6] is Hypoxia-inducible factor 1-alpha (Homo sapiens) (UniProt Q16665). The experiment can be described thus: ATG_HIF1a_CIS: Attagene CIS-FACTORIAL HepG2 Assay for human Hypoxia Inducible Factor 1 (HIF1A) (AID 2282951). The note with it: HepG2 Attagene cis-factorial HIF1a reporter transcription; actives raise or lower the signal. Summed up: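 Transient MRTU transfection of human HepG2 liver cells, 24 h compound treatment, then total RNA isolation, oligo(dT) reverse transcription, PCR amplification, fluorescent labelling and capillary electrophoresis of reporter fragments. Gain or loss relative to DMSO.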
Sequence of Hypoxia-inducible factor 1-alpha (Homo sapiens) (Q16665 whole entry, looked up, the tested form may be a part): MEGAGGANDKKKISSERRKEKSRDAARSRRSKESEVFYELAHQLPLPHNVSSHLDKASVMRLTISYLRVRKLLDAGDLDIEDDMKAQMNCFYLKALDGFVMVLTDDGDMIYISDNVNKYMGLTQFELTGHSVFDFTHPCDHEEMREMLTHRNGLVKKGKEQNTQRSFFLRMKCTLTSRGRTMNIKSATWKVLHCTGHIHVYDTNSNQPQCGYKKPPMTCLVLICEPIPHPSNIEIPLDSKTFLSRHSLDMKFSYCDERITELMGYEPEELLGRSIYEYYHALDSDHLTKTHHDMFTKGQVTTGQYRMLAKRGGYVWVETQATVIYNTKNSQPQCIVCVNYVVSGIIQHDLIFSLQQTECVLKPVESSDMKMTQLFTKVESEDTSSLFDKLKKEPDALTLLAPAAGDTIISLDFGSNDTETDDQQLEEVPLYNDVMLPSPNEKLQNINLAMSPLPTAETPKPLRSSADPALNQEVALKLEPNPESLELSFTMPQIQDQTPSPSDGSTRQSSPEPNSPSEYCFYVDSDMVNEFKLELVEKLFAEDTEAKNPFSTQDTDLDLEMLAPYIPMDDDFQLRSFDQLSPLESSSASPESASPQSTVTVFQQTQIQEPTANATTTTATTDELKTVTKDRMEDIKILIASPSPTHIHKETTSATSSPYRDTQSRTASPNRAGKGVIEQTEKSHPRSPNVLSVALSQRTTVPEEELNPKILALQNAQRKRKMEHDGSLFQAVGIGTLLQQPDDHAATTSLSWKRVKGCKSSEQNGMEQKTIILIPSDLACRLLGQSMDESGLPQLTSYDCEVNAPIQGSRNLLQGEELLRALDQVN

Experiment [7] deals with Hepatocyte nuclear factor 6 (Homo sapiens) (UniProt Q9UBC0). The experiment can be described thus: ATG_HNF6_CIS: Attagene CIS-FACTORIAL HepG2 Assay for human Hepatocyte Nuclear Factor 6 (HNF6) (AID 2282952). The note with it: HepG2 Attagene cis-factorial HNF6 reporter transcription; actives raise or lower the signal. Summed up: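 Endogenous factor activity read in transiently transfected HepG2 via promoter-regulated reporter transcripts. RNA harvested 24 h post-dosing, reverse-transcribed, PCR-amplified, FAM-labelled, HpaI-digested and resolved by capillary electrophoresis; fitted in both directions against DMSO.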
Sequence of Hepatocyte nuclear factor 6 (Homo sapiens) (Q9UBC0 whole entry, looked up): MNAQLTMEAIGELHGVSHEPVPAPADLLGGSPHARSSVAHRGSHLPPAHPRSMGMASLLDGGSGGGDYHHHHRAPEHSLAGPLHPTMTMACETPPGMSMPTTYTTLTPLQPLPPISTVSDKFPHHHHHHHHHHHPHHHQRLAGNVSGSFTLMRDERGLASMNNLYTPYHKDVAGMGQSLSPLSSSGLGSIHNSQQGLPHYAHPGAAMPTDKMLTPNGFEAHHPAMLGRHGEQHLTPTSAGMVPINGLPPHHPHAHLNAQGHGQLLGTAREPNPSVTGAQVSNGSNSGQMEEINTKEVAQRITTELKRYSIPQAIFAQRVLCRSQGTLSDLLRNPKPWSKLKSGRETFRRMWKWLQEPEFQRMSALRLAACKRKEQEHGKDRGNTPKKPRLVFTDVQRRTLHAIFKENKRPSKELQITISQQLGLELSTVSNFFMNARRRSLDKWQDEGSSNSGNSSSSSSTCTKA

In experiment [8] the target is Heat shock factor protein 1 (Homo sapiens) (UniProt Q00613). The experiment can be described thus: ATG_HSE_CIS: Attagene CIS-FACTORIAL HepG2 Assay for human Heat Shock Transcription Factor 1 (HSE) (AID 2282953). Conditions: HepG2 HSE cis-reporter, Attagene RNA transcription; actives raise or lower the signal. Summed up:
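Endogenous transcription factor activity captured via cis-promoter reporter units transfected into HepG2; treatment lasted 24 h. Fluorescence intensity of reporter fragments analysed with bidirectional curve fitting, DMSO baseline.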

Experiment [9] in a line: ATG_MRE_CIS: Attagene CIS-FACTORIAL HepG2 Assay for human Metal Responsive Element (MRE) (AID 2282954). The note with it: HepG2 MRE cis-reporter transcription, Attagene multiplex; actives raise or lower the signal. Summed up: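 Cells were transfected with cis-promoter reporter transcription units, then dosed for 24 h. RNA was reverse-transcribed, amplified, fluorescently labelled and resolved by capillary electrophoresis, and activity was fitted in both directions relative to DMSO.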

For experiment [10], the target named is Bile acid receptor (Homo sapiens) (UniProt Q96RI1). The experiment can be described thus: ATG_IR1_CIS: Attagene CIS-FACTORIAL HepG2 Assay for human Nuclear Receptor Subfamily 1 Group H Member 4 (NR1H4), IR1 submotif (AID 2282946). Conditions: IR1 reporter transcription, actives raise or lower the signal. Summed up: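 Readout: reporter transcript levels by RT-PCR with fluorescent capillary electrophoresis, from HepG2 cells transiently transfected with multiplexed cis-regulated reporters and dosed 24 h. Gain- or loss-of-signal fitted versus DMSO negative control.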
Sequence of Bile acid receptor (Homo sapiens) (Q96RI1 whole entry, looked up): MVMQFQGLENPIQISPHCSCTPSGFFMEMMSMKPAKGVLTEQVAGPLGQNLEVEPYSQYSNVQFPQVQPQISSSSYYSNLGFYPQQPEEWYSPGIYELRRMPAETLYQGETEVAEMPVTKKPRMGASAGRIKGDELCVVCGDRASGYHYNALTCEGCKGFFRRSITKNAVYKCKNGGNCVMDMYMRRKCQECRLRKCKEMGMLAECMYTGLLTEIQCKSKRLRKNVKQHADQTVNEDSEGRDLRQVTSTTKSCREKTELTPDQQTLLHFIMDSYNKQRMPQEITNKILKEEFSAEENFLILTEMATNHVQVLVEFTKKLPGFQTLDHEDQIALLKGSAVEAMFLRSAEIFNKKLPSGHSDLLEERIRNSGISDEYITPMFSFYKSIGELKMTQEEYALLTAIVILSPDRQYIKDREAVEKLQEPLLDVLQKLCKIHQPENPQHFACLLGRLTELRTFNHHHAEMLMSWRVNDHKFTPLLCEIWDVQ

Sequence of Heat shock factor protein 1 (Homo sapiens) (Q00613 whole entry, looked up, the tested form may be a part): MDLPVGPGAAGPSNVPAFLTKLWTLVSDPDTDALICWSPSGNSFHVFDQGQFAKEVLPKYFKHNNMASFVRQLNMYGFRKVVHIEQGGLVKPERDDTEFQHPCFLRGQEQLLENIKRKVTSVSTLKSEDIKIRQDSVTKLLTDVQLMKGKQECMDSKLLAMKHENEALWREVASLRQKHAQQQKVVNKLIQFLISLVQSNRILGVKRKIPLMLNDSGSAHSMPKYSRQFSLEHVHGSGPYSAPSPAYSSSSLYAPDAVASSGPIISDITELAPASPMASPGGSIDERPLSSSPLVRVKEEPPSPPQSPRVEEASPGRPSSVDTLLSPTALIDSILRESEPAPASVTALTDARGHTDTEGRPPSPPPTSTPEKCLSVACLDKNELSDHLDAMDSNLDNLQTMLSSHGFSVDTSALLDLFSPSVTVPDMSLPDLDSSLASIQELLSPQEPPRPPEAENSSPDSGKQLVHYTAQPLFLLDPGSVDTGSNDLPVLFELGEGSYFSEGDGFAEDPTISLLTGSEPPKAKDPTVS

In the case of `O=C1CCCCCCCCCCCC(=O)OCCO1`, the call in experiment [1], in [2], in experiment [3], in [4], in experiment [5] and in [6] was inactive. The molecule was called inactive in [7], in experiment [8] and in [9].

Take `CC/C=C\C#N`: the call in experiment [1], in experiment [2], in experiment [3], in experiment [4], in experiment [5] and in experiment [6] was inactive. For the same molecule, the molecule was classed as inactive in experiment [7], in [8] and in experiment [9].

`CCCC1CCC(=O)CC1`: the result in [1], in [2], in [3], in [4], in experiment [5] and in [6] was inactive. Moreover, the molecule was classed as inactive in experiment [7], in experiment [8] and in experiment [9].

As to `CC1(C)CC(=O)CC(C)(C)N1`, the molecule was called inactive in [1], in experiment [2], in experiment [3], in [4], in experiment [5] and in [6]. In addition, the molecule was classed as inactive in [7], in [8] and in experiment [9].

On to `CCn1cc(C(=O)O)c(=O)c2ccc(C)nc21`, for which the molecule was called inactive in experiment [1], in [10], in experiment [3], in [4], in [5] and in [8]. Also, the result in experiment [9] was inactive.

`CCCCOCCOC(=O)c1ccccc1C(=O)OCCOCCCC`: the molecule was called inactive in experiment [1], in [10], in experiment [3], in [4], in experiment [5] and in [6]. Moreover, the outcome in [7] and in experiment [8] was inactive. For the same molecule, the AC50 (as a rule, the concentration giving half of the maximal activity seen) in [9] is 23.4 µM (active).

With `CC1=CC[C@@H](C(C)(C)O)CC1`, the call in [1], in [10], in [3], in experiment [4], in [5] and in experiment [6] was inactive. Moreover, the call in experiment [7], in experiment [8] and in experiment [9] was inactive.

`O=C(O)CS`: the outcome in [1], in experiment [2], in [3], in experiment [4], in [5] and in [6] was inactive. In addition, the outcome in experiment [7], in experiment [8] and in experiment [9] was inactive.

Consider `FC(F)(F)c1ccc(Cl)c(Cl)c1`, for which the result in experiment [1], in experiment [2], in experiment [3], in experiment [4], in experiment [5] and in experiment [6] was inactive. Also, the outcome in experiment [7], in experiment [8] and in experiment [9] was inactive.

For the molecule `O=C(O)C1=NN(c2ccc(S(=O)(=O)O)cc2)C(=O)C1`, the molecule was classed as inactive in experiment [1], in experiment [2], in experiment [3], in experiment [4], in experiment [5] and in experiment [6]. For the same molecule, the outcome in [7], in [8] and in experiment [9] was inactive.

As for `NC(=O)c1c(Cl)cccc1Cl`, the outcome in experiment [1], in experiment [10], in experiment [3], in [4], in experiment [5] and in experiment [6] was inactive. In addition, the result in experiment [7], in experiment [8] and in [9] was inactive.

With `CCCCOC(=O)C(C)OC(=O)CCC` (stereo unspecified), the molecule was called inactive in experiment [1], in experiment [2], in experiment [3], in experiment [4], in experiment [5] and in [6]. The result in experiment [7], in experiment [8] and in [9] was inactive.

As to `Cc1cccc(O)c1`, the call in experiment [1], in [2], in [3], in experiment [4], in experiment [5] and in experiment [6] was inactive. The molecule was classed as inactive in experiment [7], in [8] and in experiment [9].

For `CCCCOCCOCCO`, the call in [1], in experiment [2], in experiment [3], in experiment [4], in experiment [5] and in experiment [6] was inactive. The molecule was called inactive in [7], in [8] and in experiment [9].

For `[Na+]`, the result in [1], in [2], in experiment [3], in experiment [4], in experiment [5] and in [6] was inactive. For the same molecule, the outcome in [7], in experiment [8] and in experiment [9] was inactive.

With `Cc1ccccc1S`, the molecule was classed as inactive in experiment [1], in experiment [3], in experiment [4], in experiment [5], in [6] and in [7]. The AC50 in experiment [10] is 55.7 µM (active); in experiment [8], 113 µM (active); in experiment [9] it was 102 µM (active).

As to `CCC(C)(C)C1CCC(OC)CC1` (stereo unspecified), the molecule was called inactive in experiment [1], in [10], in experiment [3], in experiment [4], in [5] and in experiment [6]. Further, the molecule was called inactive in experiment [7], in experiment [8] and in experiment [9].

As to `COc1ccc(OC)cc1`, the outcome in experiment [1], in experiment [2], in experiment [3], in [4], in experiment [5] and in experiment [6] was inactive. The molecule was called inactive in experiment [7], in experiment [8] and in experiment [9].

On to `CCOC(=O)CC(C)C`, for which the result in experiment [1], in experiment [2], in [3], in experiment [4], in experiment [5] and in experiment [6] was inactive. The result in [7], in experiment [8] and in [9] was inactive.

For the molecule `S=c1[nH][nH]c(=S)s1`, the outcome in experiment [1], in [2], in [3], in experiment [4], in experiment [5] and in experiment [6] was inactive. Besides, the molecule was classed as inactive in experiment [7], in [8] and in experiment [9].

Take `CC(C)=CCCC(C)=CC(=O)O`: the molecule was classed as inactive in experiment [1], in experiment [2], in experiment [3], in [4], in experiment [5] and in experiment [6]. The result in experiment [7], in experiment [8] and in [9] was inactive.

In the case of `CCCCCCCCCCCCCC(=O)OCC`, the result in experiment [1], in experiment [2], in experiment [3], in experiment [4], in [5] and in experiment [6] was inactive. Besides, the molecule was called inactive in [7], in experiment [8] and in [9].

Take `CC1(C)CC(N)CC(C)(CN)C1` (stereo unspecified): the call in experiment [1], in experiment [2], in experiment [3], in experiment [4], in experiment [5] and in experiment [6] was inactive. Besides, the call in experiment [7], in experiment [8] and in experiment [9] was inactive.

As to `COc1ccc(N)c(C)c1`, the molecule was called inactive in experiment [1], in [10], in experiment [3], in [4], in [5] and in [6]. In addition, the molecule was called inactive in experiment [7], in experiment [8] and in [9].

For `CCCCCCCCOC(=O)c1ccc(O)cc1`, the call in experiment [1], in [2], in experiment [3], in experiment [4], in experiment [5] and in experiment [6] was inactive. Further, the molecule was called inactive in experiment [7], in experiment [8] and in [9].

Regarding `CCCCC(CC)COCCO` (stereo unspecified), the molecule was classed as inactive in experiment [1], in experiment [2], in experiment [3], in experiment [4], in experiment [5] and in [6]. The outcome in experiment [7], in experiment [8] and in experiment [9] was inactive.

In the case of `CC/C(=C(\c1ccccc1)c1ccc(OCCN(C)C)cc1)c1ccccc1`, the molecule was called inactive in experiment [1], in [2], in [3], in experiment [4], in experiment [5] and in experiment [6]. Further, the call in [7], in experiment [8] and in experiment [9] was inactive.
